# Laboratory results reported in PubChem BioAssay (NCATS).
# Inconclusive results are not listed. A number with no mark means an inactive call. Calls of active or inactive are those of the source. Calls come from the whole dose curve; as a rule, active = well fitted inhibition curve with a large enough effect; inconclusive = small, poorly fitted or top-dose-only effect; inactive = flat fitted curve, though single readings scatter.
# System: CRL-7250
# Assay: Cytotoxic Profiling of Annotated Libraries Using Quantitative High-Throughput Screening (AID 1296008); note: nearly all actives have a fitted effect of over 60% in size
# Settings: Five cell lines viability, CellTiter-Glo ATP luminescence, 48-72 h; max response: stronger effect = lower value
# In short: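 Cytotoxicity was measured as CellTiter-Glo ATP luminescence, read after 10 min at room temperature. Compound treatment of the cells lasted 48 or 72 hr at 37 degrees Celsius in a qHTS format.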
# % is set by controls: 0 for no effect and ±100 for the full control effect; potency is the fitted concentration of half-maximal effect.
Structure (SMILES),max response,Potency
C=C[C@]1(C)C[C@H](O)[C@@H]2[C@H](OC(=O)[C@@H]2C)C1/C(C)=C/O[C@@H]1O[C@H](CO)[C@@H](O)[C@H](O)[C@H]1O (some centres undefined),-0.594%,–
CNS(=O)(=O)c1ccccc1Nc1nc(Nc2ccc(N3CCN(C)CC3)cc2OC)ncc1Cl,–,1.46 µM (active)
C/C=C/C=C/C(=O)N1CC[C@]23c4ccccc4N[C@H]4N(C)c5cccc6c5[C@@]42CCN([C@H]6C2OC2(C)C)[C@H]13 (some centres undefined),-2.8%,–
CNS(=O)(=O)CC1CCC(N(C)c2ncnc3[nH]ccc23)CC1 (centres undefined),2.42%,–
CC1COC2(OC3CC4C5CC(O[C@@H]6O[C@H](C)[C@@H](O[C@@H]7O[C@@H](C)[C@H](O)[C@@H](O)[C@H]7O)[C@H](O)[C@H]6O)C6CC(O)CCC6(C)C5CCC4(C)C3C2C)C(O)C1 (some centres undefined),-20%,–
CC(C)C(=O)OC[C@H]1O[C@H](O[C@H]2O[C@H](CO)[C@@H](O)[C@H](O)[C@H]2O)[C@H](O)[C@@H](O)[C@@H]1O,-1.64%,–
CC1(C)CC[C@]2(C(=O)O)CC[C@]3(C)C(=CCC4[C@@]5(C)CC[C@H](O[C@@H]6O[C@H](C(=O)O)[C@@H](O[C@@H]7OC[C@@H](O)[C@H](O)[C@H]7O)[C@H](O)[C@H]6O)C(C)(C)C5CC[C@]43C)C2C1O (some centres undefined),4.1%,–
CC(C)C(NC(=O)c1ccc2ccccc2n1)C(=O)NC(CC(=O)O)C(=O)COc1c(F)cccc1F (centres undefined),-6.89%,–
COc1ccc(/C=C/C(=O)O[C@H]2[C@H](O[C@H]3[C@@H]4C=CO[C@@H](O[C@@H]5O[C@H](CO)[C@@H](O)[C@H](O)[C@H]5O)[C@@H]4[C@@]4(CO)O[C@@H]34)O[C@@H](C)[C@H](O)[C@H]2OC(C)=O)cc1,3.12%,–
